Results from PubChem BioAssay AID687043 (Milwaukee Institute for Drug Discovery, 2013).
The campaign covered roughly 16,000 compounds. About 250 (1.6%) were called active. This is one part of a sample in which actives are shown more often than they occur.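 Rule for the calls: active = inhibition above the average over every tested compound plus 3 SD (cut at about 40% in these data); inactive = the rest.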

What follows are compounds tested on Hepatitis C virus NS3 helicase (assay: HCV NS3 helicase inhibitors, primary screen, biochemical, fluorescence polarization, ChemBridge library (AID 687043)). Details: NS3h Cy5-dT15 DNA binding, at 100 µM, active compounds read high.

inhibition, inactive:
Cc1nnc(Nc2ccc3c(c2)nc(C)n3Cc2ccccc2)c2ccccc12 2.2%, O=C(COc1ccccc1)Nc1ccc(NC(=O)COc2ccccc2)cc1 2.2%, Cc1ccc(C(=O)Nc2ccc(C(C)C)cc2)cc1C 3.2%, COc1ccc(OC)c(N(CC(=O)Nc2cccc(Br)c2)S(C)(=O)=O)c1 9.1%, COc1ccc(CNS(=O)(=O)c2ccc(Cl)cc2)cc1 -5%, Cc1ccc(/C=N\NC(=O)c2cccnc2)o1 1.6%, Cc1cc(C)n(C(=O)COc2cccc3ccccc23)n1 7.8%, O=C(O)COc1ccc2c(=O)c(Oc3ccccc3Br)coc2c1 4.5%, COC(=O)C1=C(C)NC2=C(C(=O)c3ccccc32)C1c1ccc(OCc2ccc(F)cc2)c(OC)c1 (stereo not given) -0.7%, CCOC(=O)C1=C(C)N=c2s/c(=C/c3c[nH]c4ccccc34)c(=O)n2C1c1ccc(F)cc1 (stereo not given) -6.3%, Cc1ccnc(SC2CC(=O)N(c3ccccc3)C2=O)n1 (stereo not given) 1.2%, Cc1ccc(C(=O)N/C(=C/c2cccc3ccccc23)C(=O)N2CCCC2)cc1 -0.3%, O=C(COc1ccc(Br)cc1)Nc1cccc(C(F)(F)F)c1 3.2%, Cc1ccc(NC2=CC(=O)C=CC2=O)c(C)c1 -2.9%, O=c1cccc(-c2ccc(Br)cc2)o1 0.7%, CCOc1ccc(/C=C2/Sc3ccccc3C2=O)cc1OCC 6.1%, O=C(NCCN1CCOCC1)/C(=C/c1ccc(F)cc1)NC(=O)c1ccccc1 15.5%, CCOc1ccc(NC(=O)C2=C(C)NC(=S)NC2c2c(OC)ccc3ccccc23)cc1 (stereo not given) 6.9%, Cc1ccc(N2C(=O)NC(=O)/C(=C\c3ccc(I)cc3)C2=O)cc1 12.1%, COc1ccccc1CNC(=O)C1CC(=O)N(c2ccc(F)cc2)C1 (stereo not given) 1.7%, O=C(Nc1cc(C(F)(F)F)ccc1Cl)C1CC(=O)N(c2ccc(Br)cc2)C1 (stereo not given) 2.2%, O=C(NC1C2CC3CC(C2)CC1C3)c1cccc(I)c1 (stereo not given) 15.2%, COc1ccc(CCNC(=O)C(=O)Nc2ccccc2C)cc1OC 15.5%, Cc1ccc(N2C(=O)/C(=C/c3ccc(Oc4ccc([N+](=O)[O-])cn4)cc3)C(=O)NC2=S)cc1 25.1%, Cc1cc(/C=C(/C#N)C(=O)Nc2ccc(F)cc2)c(C)n1-c1ccc(Cl)cc1 -2.8%, O=C(/C=C/c1ccc(Cl)cc1)Nc1ccc(-c2nc3ccccc3o2)c(O)c1 9.9%, O=C1CS/C(=N/N=C\c2ccc([N+](=O)[O-])cc2)N1c1ccc(O)cc1 9.1%, COc1ccc(S(=O)(=O)NCCC(C)C)cc1 4.2%, CC(C)C(=O)Nc1ccc2c3c(cccc13)CC2 0.3%, CC(=O)Nc1c(C)cc(C2(c3cc(C)c(NC(C)=O)c(C)c3)CCCCC2)cc1C 2.3%
